# PubChem BioAssay (EPA / NIEHS)
# Results filed as inconclusive are left out. Active and inactive are the calls of the source. The calls were made as follows, unless noted: active = hit-call score of the fitted dose curve at least 0.9, where 1 is the maximum; inactive = score below 0.9.
# Experiments:
# [1] = CCTE_Shafer_MEA_dev_interburst_interval_mean: CCTE's Neural Network Formation Assay for Mean Interburst Interval, Shafer Lab (AID 2284046);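 also: well-mean interburst interval of bursting electrodes as AUC over four recording days; curve fitted for decrease in interburst interval relative to DMSO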
# How it was run: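 Developing rat cortical networks on 48-well MEAs receive compound from the day of plating. Burst intervals from each active electrode are averaged per well, and AUC over the recording days is fitted in the negative direction against DMSO.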
# [2] = CCTE_Shafer_MEA_dev_network_spike_number: CCTE's Neural Network Formation Assay for Number of Network Spikes, Shafer Lab (AID 2284048);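 also: synchronized bursts across electrodes counted on days 5 7 9 12 and integrated as AUC; fit as a loss of signal meaning fewer network spikes than DMSO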
# How it was run: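 Extracellular recordings from 16-electrode wells track network formation in rat cortical cultures under continuous treatment from plating. The endpoint is network spike number, expressed as AUC across DIV 5–12 relative to DMSO vehicle.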
# [3] = CCTE_Shafer_MEA_dev_network_spike_peak: CCTE's Neural Network Formation Assay for Mean Number of Electrodes in Network Spike, Shafer Lab (AID 2284049);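 also: fitted for loss of signal meaning fewer electrodes in network spikes than DMSO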
# How it was run: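 Continuous 12-day exposure of rat cortical cultures, starting at plating, on MEA plates. Endpoint: electrodes participating in network-spike peaks, AUC across DIV 5–12, DMSO as negative control.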
# [4] = CCTE_Shafer_MEA_dev_spike_duration_mean: CCTE's Neural Network Formation Assay for Mean Spike Duration, Shafer Lab (AID 2284051);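 also: mean network spike duration pooled as area under curve over DIV 5 to 12 recordings; potency for a decrease in mean network spike duration versus DMSO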
# How it was run: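 Readout is the average length of network spikes, clustered firing across electrodes, summed over DIV 5, 7, 9 and 12 as area under the curve. Neurons from rat cortex developed networks on MEA plates under continuous 12-day exposure.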
# [5] = CCTE_Shafer_MEA_dev_network_spike_duration_std: CCTE's Neural Network Formation Assay for Standard Deviation of Network Spike Duration, Shafer Lab (AID 2284052);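 also: area under curve of spike duration SD across recording days 5 to 12; hits are decreases in network spike duration SD versus DMSO vehicle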
# How it was run: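 Read-out is the trapezoidal area-under-the-curve across recordings made on days 5, 7, 9 and 12, fitted in the negative direction against DMSO baseline. Neurons were primary rat cortical cells treated from day 0, with treatment renewed at each feed.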
# [6] = CCTE_Shafer_MEA_dev_per_network_spike_spike_number_mean: CCTE's Neural Network Formation Assay for Mean Number of Spikes in a Network Spike, Shafer Lab (AID 2284053);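 also: fitted as decrease in spikes per network spike relative to DMSO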
# How it was run: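 Continuous twelve-day exposure of developing rat cortical networks grown over 16 microelectrodes per well; spontaneous firing is captured at four time points, and the per-network-spike spike number is integrated over development by trapezoidal AUC.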
# [7] = CCTE_Shafer_MEA_acute_AB: CCTE's Alamar Blue Assay for Cytotoxicity in the Neural Acute Assay, Shafer Lab (AID 2284069; active = hit-call score of the fitted dose curve at least 0.9, where 1 is the maximum;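 also: active compounds lower the viability signal compared with DMSO wells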)
# How it was run: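 Metabolic activity in chemically exposed rat cortical neurons (MEA cultures, day 13/15 post-plating) measured via CellTiter Blue resazurin reduction, 544/590 nm fluorescence; fitted relative to DMSO, with signal loss indicating reduced viability.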
# [8] = CCTE_Shafer_MEA_acute_LDH: CCTE's Lactate Dehydrogenase Assay for Cytotoxicity in the Neural Acute Assay, Shafer Lab (AID 2284086; active = hit-call score of the fitted dose curve at least 0.9, where 1 is the maximum;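 also: active means LDH release rises above DMSO vehicle level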)
# How it was run: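 Medium collected from MEA wells of primary rat cortical cultures (DIV 13 or 15) immediately after 40 min chemical exposure is assayed spectrophotometrically for lactate dehydrogenase activity. Endpoint fitted in positive direction versus DMSO.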
# [9] = CCTE_Shafer_MEA_dev_mutual_information_norm: CCTE's Neural Network Formation Assay for Mutual Information Normalization, Shafer Lab (AID 2284091);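 also: mutual information between electrodes summarised as area under curve across four recording days; potency is for a decrease in mutual information relative to DMSO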
# How it was run: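 Exposure of primary rat cortical neurons began at plating and ran to DIV 12, with full media and treatment renewal after DIV 5 and 9 recordings. Mutual information AUC (DIV 5–12) was analysed for loss versus DMSO.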
# [10] = CCTE_Shafer_MEA_dev_correlation_coefficient_mean: CCTE's Neural Network Formation Assay for Mean Correlation Coefficient, Shafer Lab (AID 2284093);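 also: well mean pairwise spike train correlation integrated as AUC over recording days 5 to 12; potency fitted for loss of correlation relative to DMSO vehicle wells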
# How it was run: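 Read-out: well-mean correlation coefficient of spike trains between electrode pairs, collapsed over four recording days as trapezoidal area-under-the-curve. Developing rat cortical neuron networks grown on MEAs received test chemical continuously from plating.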
# [11] = CCTE_Mundy_HCI_Cortical_Synap_Neur_Matur_NeuriteSpotCountPerNeuriteLength: CCTE's Synaptogenesis and Neurite Maturation Assay in rat cortical cells for Neurite Spot Count per Neurite Length, Mundy Lab (AID 2284210)
# How it was run: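 Neurite-associated synapse density (synaptophysin puncta per unit neurite length) is measured by fluorescence high-content imaging in rat cortical cultures treated from DIV 7 and fixed at DIV 12, with DMSO as negative control.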
# [12] = CCTE_Mundy_HCI_Cortical_Synap_Neur_Matur_BPCount: CCTE's Synaptogenesis and Neurite Maturation Assay in rat cortical cells for Branch Point Count, Mundy Lab (AID 2284211)
# How it was run: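 HCI read-out of branch points from MAP2/synaptophysin/Hoechst immunofluorescence; rat cortical cultures, AraC DIV 5, dosing DIV 7, fixed DIV 12; fit in positive direction vs DMSO baseline.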
# [13] = CCTE_Mundy_HCI_Cortical_NOG_NeuriteCount: CCTE's Neurite Outgrowth Assay in rat cortical cells for Neurite Count, Mundy Lab (AID 2284212);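 also: cells fixed about two days after chemical exposure began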
# How it was run: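 Rat cortical primary cells; compound added 2 h post-plating, 1/10 dilution of working solution. Anti-betaIII-tubulin/AF488 ICC; ArrayScan neurite count vs DMSO.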
# [14] = CCTE_Mundy_HCI_Cortical_NOG_NeuriteLength: CCTE's Neurite Outgrowth Assay in rat cortical cells for Neurite Length, Mundy Lab (AID 2284213)
# How it was run: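 First, rat primary cortical cells were plated and, 2 h later, given test chemical as a 1/10 dilution. Finally, βIII-tubulin immunostaining enabled automated imaging of neurite length.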
# [15] = CCTE_Mundy_HCI_Cortical_Synap_Neur_Matur_NeuriteLength: CCTE's Synaptogenesis and Neurite Maturation Assay in rat cortical cells for Neurite Length, Mundy Lab (AID 2284214)
# How it was run: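 Cultures of rat primary cortical cells received chemical at DIV 7 and were fixed at DIV 12, after glial arrest with AraC at DIV 5. Neurite length was measured by automated imaging of MAP2 immunofluorescence.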
# [16] = CCTE_Mundy_HCI_Cortical_Synap_Neur_Matur_NeuriteSpotCountPerNeuron: CCTE's Synaptogenesis and Neurite Maturation Assay in rat cortical cells for Neurite Spot Count per Neuron Count, Mundy Lab (AID 2284215)
# How it was run: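 Rat primary cortical cells received AraC at DIV 5, then chemicals with a media change at DIV 7, and were fixed at DIV 12. Synaptophysin puncta on MAP2-stained neurites per neuron were counted by high-content imaging, fitted relative to DMSO.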
# [17] = CCTE_Mundy_HCI_Cortical_Synap_Neur_Matur_SynapseCount: CCTE's Synaptogenesis and Neurite Maturation Assay in rat cortical cells for Synapse Count, Mundy Lab (AID 2284218)
# How it was run: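 Cells were plated, allowed 2 hr to attach, treated with AraC at DIV 5, then exposed to chemicals from DIV 7 until DIV 12. After fixation and MAP2/synaptophysin immunolabelling, synapses per neuron were quantified by automated imaging against DMSO.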
# [18] = CCTE_Mundy_HCI_Cortical_Synap_Neur_Matur_NeuriteCount: CCTE's Synaptogenesis and Neurite Maturation Assay in rat cortical cells for Neurite Count, Mundy Lab (AID 2284222)
# How it was run: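 Chemical exposure runs DIV 7–12 in rat cortical cultures, glia suppressed by AraC at DIV 5; measurement is at DIV 12. Imaging-derived neurite counts are fitted against DMSO baseline.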
# [19] = CCTE_Mundy_HCI_Cortical_Synap_Neur_Matur_CellBodySpotCount: CCTE's Synaptogenesis and Neurite Maturation Assay in rat cortical cells for Cell Body Spot Count, Mundy Lab (AID 2284223)
# How it was run: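 Rat primary cortical cultures received AraC at DIV 5 to arrest glia, were dosed with chemical at DIV 7 with media change, and were fixed at DIV 12 (288.33 h). Synaptophysin puncta on MAP2-positive cell bodies per neuron were counted by high-content imaging versus DMSO.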
# [20] = CCTE_Mundy_HCI_Cortical_NOG_NeuronCount: CCTE's Neurite Outgrowth Assay in rat cortical cells for Neuron Count, Mundy Lab (AID 2284236; active = hit-call score of the fitted dose curve at least 0.9, where 1 is the maximum;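 also: neurons counted by imaging betaIII-tubulin and Hoechst stained cortical cells; cells exposed to compound for about 48 hours before fixation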)
# How it was run: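 Read-out: neuron number by high-content imaging of betaIII-tubulin (Alexa Fluor-488) and Hoechst-labelled rat primary cortical cells.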
# [21] = CCTE_Mundy_HCI_Cortical_NOG_BPCount: CCTE's Neurite Outgrowth Assay in rat cortical cells for Branch Point Count, Mundy Lab (AID 2284237)
# How it was run: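 Measured 50.33 h after dosing, this morphology endpoint uses rat primary cortical cultures labelled for betaIII-tubulin. Branch points are quantified by high-content imaging, with DMSO as negative control and baseline.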
# [22] = CCTE_Mundy_HCI_hNP1_Casp3_7: CCTE's Caspase-Glo 3/7 Assay in human neuroprogenitor cells for Apoptosis, Mundy Lab (AID 2284240)
# How it was run: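 Neuroepithelial-lineage stem cells from WA09 embryonic cells were treated with chemicals after 40–44 h of culture. Twenty-four hours later, caspase-3/7 activation was detected luminescently after a 30 min room-temperature reagent step, with DMSO as baseline.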
# [23] = CCTE_Mundy_HCI_hNP1_CellTiter: CCTE's Cell Titer-Glo 2 Assay in human neuroprogenitor cells for Viability, Mundy Lab (AID 2284241; active = hit-call score of the fitted dose curve at least 0.9, where 1 is the maximum;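 also: a hit is a drop in ATP luminescence versus DMSO meaning reduced viability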)
# How it was run: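 Measures ATP content in human neural progenitors derived from WA09 embryonic cells. Read-out at 26.5 hours after dosing, with DMSO serving as the negative control and baseline.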
# [24] = CCTE_Mundy_HCI_iCellGluta_NOG_NeuriteCount: CCTE's Neurite Outgrowth Assay in iCellGluta cells for Neurite Count, Mundy Lab (AID 2284342; active = hit-call score of the fitted dose curve at least 0.9, where 1 is the maximum;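 also: chemical exposure about 48 hours starting 2 hours after plating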)
smiles,measurement,setting,value
CC1(C)[C@H](C=C(Cl)Cl)[C@@H]1C(=O)O[C@@H](C#N)c1cccc(Oc2ccccc2)c1,outcome,[1],inactive
same,AC50,[2],4.81 µM (active)
same,AC50,[3],8.44 µM (active)
same,AC50,[4],4.92 µM (active)
same,AC50,[5],4.6 µM (active)
same,AC50,[6],5.97 µM (active)
same,outcome,[7],inactive
same,outcome,[8],inactive
same,AC50,[9],2.25 µM (active)
same,AC50,[10],4.79 µM (active)
same,outcome,[11],inactive
same,outcome,[12],inactive
same,outcome,[13],inactive
same,outcome,[14],inactive
same,outcome,[15],inactive
same,outcome,[16],inactive
same,outcome,[17],inactive
same,outcome,[18],inactive
same,outcome,[19],inactive
same,outcome,[20],inactive
same,outcome,[21],inactive
same,outcome,[22],inactive
same,AC50,[23],26 µM (active)
same,outcome,[24],inactive
